USP30 inh – blocks human USP30 ubiquitin-rhodamine cleavage | Q70CQ3 | purified USP30, Ub-rhodamine cleavage fluorescence | inhibition, % at 25 µM | AID 1645860 | hit rate 5.3% among 47,000
Target sequence (Q70CQ3 whole entry, looked up): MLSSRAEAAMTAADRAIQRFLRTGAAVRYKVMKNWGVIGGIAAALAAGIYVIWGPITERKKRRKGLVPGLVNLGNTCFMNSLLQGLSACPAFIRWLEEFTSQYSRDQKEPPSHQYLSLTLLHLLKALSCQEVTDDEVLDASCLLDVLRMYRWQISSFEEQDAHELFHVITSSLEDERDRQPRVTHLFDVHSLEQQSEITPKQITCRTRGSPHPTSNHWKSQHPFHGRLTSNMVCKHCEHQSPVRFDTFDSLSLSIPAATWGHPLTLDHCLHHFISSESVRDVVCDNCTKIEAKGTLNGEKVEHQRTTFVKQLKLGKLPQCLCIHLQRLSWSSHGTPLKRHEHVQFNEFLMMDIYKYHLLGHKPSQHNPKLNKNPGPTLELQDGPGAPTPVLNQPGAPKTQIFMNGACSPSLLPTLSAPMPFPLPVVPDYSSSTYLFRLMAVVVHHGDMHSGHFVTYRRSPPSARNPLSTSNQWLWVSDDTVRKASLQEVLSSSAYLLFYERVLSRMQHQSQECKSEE
USP17 block – inhibitors of human USP17 deubiquitinase; A8MUK1; purified USP17, Ub-rhodamine cleavage fluorescence, 3 h; inhibition, % at 50 µM; hit rate 6.5% among 47,000; AID 1645855
USP28 inh – blocks human USP28 ubiquitin-rhodamine cleavage | hit rate 3% among 47,000 | purified USP28, Ub-rhodamine cleavage fluorescence, 30 min | Q96RU2 | inhibition, % at 25 µM | AID 1645857
Numbers stand for hits; . = inactive; / = no result given. Compounds with a hit are over-represented: about 11% of the library has one in this group of screens. Rule as the data show it: active = inhibition above about 30%; inactive = the rest.

SMILES	USP30 inh	USP17 block	USP28 inh
CC(C)CCn1c(=O)c2ccccc2n2c(CCC(=O)NCc3ccccc3Cl)nnc12	.	.	.
COc1cc(CO)cc2c1C(=O)c1c(O)cc(O)cc1C2=O	.	.	.
COCCn1c(=O)[nH]c2cc(C(=O)N3CCN(C4CCCCC4)CC3)ccc2c1=O	.	.	.
Cc1cc(=O)[nH]c(SCC(=O)c2cc(C)n(CCC3=CCCCC3)c2C)c1C#N	.	47	.
COc1ccc2cc3c(nc2c1)OC(=O)N(CCc1cccc(F)c1)C3	.	56	.
NC(=O)C1Cn2ccnc2C2(CCN(C(=O)NCCc3ccc(F)cc3)CC2)O1 (configuration not stated)	.	.	.
Cc1cccc(C)c1OCCN1C(=O)C2CN(C(N)=O)CCN2C1=O (configuration not stated)	.	.	.
CCc1nc(-c2cccc(NC(=O)C3CC(=O)N(c4ccccc4)C3)c2)no1 (configuration not stated)	.	.	.
CCC(=O)Nc1nc2cc(NS(=O)(=O)c3ccc(C)cc3)ccc2s1	.	.	.
COc1ccc(C(=O)Nc2cnc(N3CCCCCC3)nc2)cc1	.	.	44
CCCn1c(=O)c2sccc2n2c(CCC(=O)NC3CCC(C)CC3)nnc12 (configuration not stated)	40	/	.
COc1cc(Cl)ccc1Oc1ncnc2sc(C)c(C)c12	46	62	.
Cn1c(SCc2ccccc2F)nnc1-c1ccc2c(c1)OCCCO2	.	.	.
Cc1coc2cc3oc(=O)c(CCC(=O)Nc4ccc(Cn5cncn5)cc4)c(C)c3cc12	.	.	.
O=C(Nc1ccc(-c2noc(CCc3ccccc3)n2)cc1)c1ccccc1F	.	.	.
O=C(Nc1cc(S(=O)(=O)Nc2ccc(Cl)cc2)ccc1O)c1cc2c(s1)CCC2	.	.	.
COc1ccc(CCN2Cc3cc4cc(C)ccc4nc3OC2=O)cc1	.	.	.
CCc1noc(-c2ccc(-n3cnc(C(=O)NC4CCCCC4)c3)nc2)n1	.	.	.
COc1ccc(NC(=O)c2cccc(C#N)c2)cc1S(=O)(=O)Nc1ccccc1Cl	.	.	.
COc1ccccc1-c1nc2c3c(C)c(C)n(Cc4cccnc4)c3ncn2n1	.	.	51
COc1ccc(S(=O)(=O)Nc2ccc3nc(NC(C)=O)sc3c2)cc1OC	.	.	.
CC(=O)N1CCC(C(=O)Nc2ccc(N3CCOCC3)cc2)CC1	.	.	.
Cc1ccc(Nc2c(-c3cccnc3)nc3cc(C)ccn23)cc1	32	.	33
Nc1ccc(NC(=O)c2cc3c(s2)CCC3)cc1[N+](=O)[O-]	.	57.6	30.7
Cc1cc(N)cc(C2CN(C(=O)c3ccc4ncccc4c3)CCO2)n1 (configuration not stated)	.	.	.
SMILES	USP30 inh	USP17 block	USP28 inh
Cc1nc(-c2ccc(NC(=O)N3CCN(c4ccccc4F)CC3)cc2)no1	.	.	.
Cc1nn(C)cc1C(=O)N1CCc2ccccc21	.	.	.
O=C(CSc1nnc2n(-c3ccccc3)c(=O)c3c4c(sc3n12)CN(Cc1ccccc1)CC4)c1ccc(Cl)cc1	.	.	.
O=C(Nc1cccn2c(C3CCC3)nnc12)c1ccccn1	.	/	.
CC(C)NC(=O)C1c2ccccc2C(=O)N(C2CCCC2)C12CCCCC2 (configuration not stated)	.	.	.
COc1ccccc1NS(=O)(=O)c1ccc(NC(=O)Cc2ccc(Cl)cc2)cc1	.	45	.
CCOc1ccccc1NC(=O)Cn1c(=O)n(CCC(=O)NC2CCCC2)c(=O)c2ccccc21	.	41	.
COc1ccc(Cl)cc1C(=O)Nc1cc(C)cc(C)n1	.	46	.
COc1ccccc1C1N=C(N2CCOCC2)Nc2nc(C)cc(=O)n21 (configuration not stated)	.	.	.
Cc1cc(-c2ccc(S(=O)(=O)Nc3ccc(F)cc3Cl)s2)on1	.	.	.
O=C(c1cc(-c2ccncc2)n[nH]1)N1CCC(C(=O)N2CC=C(c3ccccc3)CC2)CC1	.	64	.
Cc1[nH]c2c(C)ccc(F)c2c1CCNC(=O)c1ccnn1C	.	.	.
O=C(c1cc(Cl)cc(Cl)c1)N1CC(c2nc(-c3cccnc3)no2)C1	30.0	.	.
Cc1ccc(CNC(=O)Cn2c(=O)c3sccc3n(CC(=O)Nc3ccc4c(c3)OCCO4)c2=O)cc1	/	60	/
Cc1ccc(NC(=O)c2cc(-c3ccccc3)c(N3CCOCC3)s2)cc1	.	.	.
COc1cc(S(=O)(=O)N2CCC(c3nc4c(nnn4Cc4ccc(F)cc4)c(=O)[nH]3)CC2)ccc1-n1cnnn1	47	32	.
Cn1c(=O)c2c(-c3ccccc3)n(CCO)cc2n(C)c1=O	.	.	.
CCC(=O)Nc1ccc(-n2cnc(C(=O)N3CCC(C)CC3)c2)nc1	.	.	.
c1cncc(CNc2ncnc3c2sc2nc(N4CCOCC4)c4c(c23)CCC4)c1	.	32	.
COc1ccccc1-c1nn(Cc2ccccc2)cc1C(=O)N1CCCc2ccccc21	.	.	.
Cc1[nH]c(C(=O)NCc2ccccc2)c(C)c1S(=O)(=O)N1CCCC1	.	.	.
COc1ccc(C(=O)c2c[nH]cc2-c2ccc(C)cc2)cc1OC	.	31	.
O=C(NCc1ccc(N2CCOCC2)nc1)c1ccc(F)c(F)c1	.	.	.
FC(F)(F)c1cccc(CSc2ccc3nnc(-c4ccccn4)n3n2)c1	32	.	78
CSc1ncccc1C(=O)OCc1ccc(Cl)c(Cl)c1	.	45.4	43.5
SMILES	USP30 inh	USP17 block	USP28 inh
Cc1cccc(CSc2nc3nc4c(cn3n2)C(=O)CC(C)(C)C4)c1	35.1	.	.
CNc1cc(C2CCCN(C(=O)Cc3c(C)noc3C)C2)ccn1 (configuration not stated)	.	.	.
CCC1(C)Cc2ccccc2-c2[nH]c(=O)n(-c3ccc(C)cc3)c(=O)c21 (configuration not stated)	.	.	.
COc1ccc(-c2cnc3sc(NCC4CCOCC4)nn23)cn1	.	.	.
Cc1ccc2c(=O)c3c([nH]c2c1C)CCN(CC(=O)NCc1ccccc1)C3	40	72	.
Cc1cncc(C2CCCN2C(=O)c2ccc(-n3cccn3)nc2)n1 (configuration not stated)	.	.	.
O=C1NCCNCC1Cc1ccccc1-c1ccc(F)c(F)c1 (configuration not stated)	.	.	.
